# Results: the supplement of paper PMC3334620
# In all, about 33,000 sequences were measured (“E-score (-0.5 to 0.5)”: median about -0.036, highest 2% from about 0.37 on). The sample as a whole holds a higher share of the highest values than the screen did.
# Target: T1, Yer064c (UniProt P40041)
# T1 sequence: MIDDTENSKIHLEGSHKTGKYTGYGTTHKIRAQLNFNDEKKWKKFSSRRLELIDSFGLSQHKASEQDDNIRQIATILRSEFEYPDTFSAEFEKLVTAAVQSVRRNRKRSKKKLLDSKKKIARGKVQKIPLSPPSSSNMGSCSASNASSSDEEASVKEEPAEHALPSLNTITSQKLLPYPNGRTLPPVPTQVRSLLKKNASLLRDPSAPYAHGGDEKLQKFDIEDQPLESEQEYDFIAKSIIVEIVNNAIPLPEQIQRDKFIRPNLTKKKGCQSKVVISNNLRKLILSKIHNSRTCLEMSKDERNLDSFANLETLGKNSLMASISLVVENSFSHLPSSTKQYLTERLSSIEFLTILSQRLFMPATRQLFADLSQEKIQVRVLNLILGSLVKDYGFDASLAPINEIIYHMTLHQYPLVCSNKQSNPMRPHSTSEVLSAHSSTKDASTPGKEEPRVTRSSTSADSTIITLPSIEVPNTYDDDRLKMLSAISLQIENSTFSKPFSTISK
# Test: PBM E-score (8-mer binding enrichment) (E-score (-0.5 to 0.5)); higher = stronger / more preferred TF binding
# Details: protein concentration: 200 nM; construct: GST-full length
# How it was run: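 PURExpress in vitro transcription/translation supplied GST-tagged yeast transcription factors, either full-length or DNA-binding domain. Applied at about 100-200 nM to universal all-10-mer Agilent arrays double-stranded by primer extension, the bound protein was detected with fluorescent anti-GST. E-scores, modified Wilcoxon-Mann-Whitney statistics, were given by the Universal PBM Analysis Suite to ungapped eight-base words pooled with their reverse complements after masliner normalisation.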
row,Sequence,PBM E-score
1,TAGCCATA,0.28
2,AATTAGTC,0.446
3,CATCATGG,0.0236
4,CCACTCAG,0.0632
5,GGTTTCTA,-0.133
6,GCGGCTAC,-0.0969
7,ACGCATAT,-0.225
8,CTATAGCC,-0.0342
9,GAGTCACA,0.493
10,AAGTAGTA,0.0556
11,AGGCTACG,-0.232
12,AATCATGT,0.453
13,GCTGACAA,0.00774
14,AAAGAGTC,0.437
15,AGTCATAC,0.486
16,ATCATACA,0.236
17,AAAGTCCC,-0.235
18,AGGTCTTA,0.0474
19,CTGCGGAC,-0.0565
20,ACGTAGTC,0.39
21,CATCATTA,0.161
22,CCGGATTA,-0.0124
23,ATGTAACG,-0.038
24,GGTAATCA,0.433

row,Sequence,PBM E-score
1,AAGTGACT,0.453
2,CTAGAGTC,0.366
3,TACTCATA,0.343
4,GACTACGA,0.413
5,TATCATAA,0.0309
6,ACTATGAC,0.372
7,CCCGCGAA,0.0838
8,ACCCTGAC,0.158
9,TCTGGACA,-0.266
10,CGGTCATC,-0.108
11,CGCAGTCC,0.134
12,GGAAGTCC,0.0559
13,CGTTCACA,0.0136
14,AATAATCA,0.382
15,TATAATGA,0.256
16,ACGATCCG,-0.0916
17,GACACGCA,-0.104
18,CGACTGCA,0.253
19,AATGAGTG,0.249
20,ACAACTGC,-0.0478
21,ATTCATAG,0.166
22,ATGTAAGC,-0.0792
23,CCGGCTTA,-0.221
24,CGTCTTAC,-0.141

row,Sequence,PBM E-score
1,GACTACTC,0.427
2,CGTTCCAC,-0.25
3,GGAGTCTA,0.172
4,CTAGAAAC,0.0516
5,AGTTAGTC,0.447
6,ACGAATCT,0.123
7,ACCCTATG,0.155
8,AGGAGTGA,0.105
9,ATAGGATG,0.0522
10,GAATCAGC,0.417
11,CGTCAGTC,0.291
12,ATGTTATA,-0.0918
13,CGAGAGTC,0.421
14,TAGAGTGA,0.171
15,GGACTCAA,0.409
16,CAAGCGAC,-0.0326
17,AGGTAGTG,-0.0767
18,CGGCAAGA,-0.115
19,ATGATTCC,0.456
20,AGTGACGA,0.218
21,AGCGAGTA,0.115
22,CCTCATAG,-0.00122
23,CTAGTAGA,0.0545
24,AACTAAAC,-0.0459

row,Sequence,PBM E-score
1,ACGAGTCC,0.289
2,ATGCTTTG,-0.00054
3,AGTATGGC,0.0363
4,GACGACGC,-0.226
5,GTTACTTA,0.163
6,CAGGCATG,-0.133
7,AGTCCAGG,0.0238
8,ACGTCAAC,0.0642
9,GGTCAAAA,0.0441
10,ACCTGACC,-0.13
11,ACTCATGA,0.402
12,TGGCTCAA,0.332
13,ATCGACAG,-0.109
14,AGACGACT,0.397
15,CTGAATCA,0.455
16,ATATAGTA,0.128
17,ACTGTCCG,-0.022
18,CTGATTTA,0.238
19,ACGCACGG,-0.192
20,GCCTGGGA,-0.343
21,AACTTCCG,0.0922
22,ACATCATC,0.212
23,GACTCACC,0.478
24,ACTCACTG,0.374

row,Sequence,PBM E-score
1,ATCATGAG,0.34
2,CTACTAAG,0.0152
3,CCGCAAGC,-0.268
4,ATAGAACC,0.0363
5,CGACTATA,0.374
6,ATCCAAAC,0.00765
7,GACTCAAC,0.472
8,ACGTCCGG,-0.217
9,TCGACGAA,-0.00207
10,AGTAAAAG,0.0408
11,CAAATTTG,0.13
12,AAAGAGTT,0.219
13,AAAGACTT,0.294
14,CACTAAGC,0.1
15,CTCTCGGA,0.144
16,GGCCTACA,-0.0963
17,ACTGACTA,0.447
18,AGTTGCCA,-0.223
19,AGCAGTCC,-0.0176
20,TAGAAAGA,0.113
21,GTGATTCA,0.474
22,GGACTGAA,0.109
23,CATCTCGC,0.0122
24,GAGTCGGA,0.395

row,Sequence,PBM E-score
1,GAGACTAC,0.36
2,GTCCTCGA,0.197
3,TAATCAGA,0.35
4,GAGTCAGC,0.48
5,AATACCAA,-0.0127
6,CATATTGG,-0.027
7,ATAGTCAA,0.402
8,GAGATTAA,0.245
9,AGACTCGC,0.336
10,CTGAGTAA,0.204
11,AATTAGTA,0.103
12,ACACTCAT,0.25
13,CTAAGTCC,0.148
14,CGCGACTC,0.438
15,GACTAACC,0.44
16,AAAGTCAT,0.455
17,AGACTACG,0.322
18,GACTTATC,0.307
19,GCCCATCC,-0.0789
20,GGAACCAA,-0.106
21,ATTAGTCC,0.373
22,GATCATTA,0.128
23,ATACTCAG,0.214
24,AATTCGGT,0.107

row,Sequence,PBM E-score
1,AAGAGTCC,0.303
2,TCCCAGCA,-0.0166
3,GGTTGGGA,0.00893
4,GGAGACTA,0.375
5,ATTGGATC,-0.0186
6,AGGTGCAC,-0.143
7,TCGTTCCA,-0.108
8,AATCACCC,0.426
9,AAGGCAGG,-0.192
10,GTGGCATA,-0.194
11,AAGTCACG,0.433
12,TCGCTCCA,-0.0823
13,AATGGGCT,-0.041
14,GGACTCCC,0.214
15,GGCAGTCA,0.445
16,TGTATCAA,0.187
17,CGAGTCGA,0.271
18,CTTTAACA,-0.0802
19,GGCTAGAA,0.00723
20,GGAACTGA,-0.00126
21,CCAGACTA,0.208
22,AGTAATCA,0.415
23,AGAACACA,0.0627
24,ACCGGCGG,-0.156

row,Sequence,PBM E-score
1,ACGGAGTA,-0.0195
2,GAAGCGTA,-0.151
3,ACTCATGG,0.34
4,GCCTGCGA,-0.22
5,AAGAATAG,0.0215
6,ACCACTCT,-0.0617
7,AAGCGGGA,-0.239
8,AAGTCGTA,0.328
9,CGGTCATA,-0.0954
10,AATTGTAG,0.13
11,AAATGCCC,-0.188
12,AACGGTGC,-0.101
13,CGAATCAA,0.272
14,CGGCAAAA,-0.235
15,CCTATAGC,-0.178
16,ACATCATA,0.107
17,ACAAGTCC,-0.047
18,GACTCCCC,0.405
19,AATGAGGA,-0.00162
20,AACTGACT,0.404
21,CTTGCCGC,-0.264
22,GAGCAATC,0.146
23,AATCATGC,0.432
24,ACGGTACG,0.0345

row,Sequence,PBM E-score
1,CAAATCTC,0.0434
2,GACTCCGC,0.406
3,ACACGACC,-0.0158
4,GAGGCCAC,-0.319
5,ACAAGAGT,0.149
6,ACTCAAGG,0.29
7,CGGATTAA,0.208
8,CATGACGA,0.0513
9,CTGACTGA,0.395
10,CATTACCC,0.0868
11,CTTGAGTC,0.466
12,CCGAATCC,-0.186
13,ACCCAACA,-0.144
14,AAACCACA,-0.0212
15,TCAAGTCA,0.379
16,AAAGGAAG,-0.0963
17,GGTCAACC,-0.0162
18,ACGATTGA,0.216
19,ACTCTTAG,0.198
20,GGTCACGA,0.0181
21,CAGATTAA,0.183
22,CAAGCCGG,-0.108
23,ATTGAATA,0.169
24,AACGTAAT,0.023

row,Sequence,PBM E-score
1,TATAATCA,0.387
2,CGACTAAA,0.41
3,GCTCACCC,-0.0459
4,CACTCGAA,0.212
5,AGTCACCG,0.476
6,CAGAGTCG,0.324
7,AGGATAGG,-0.0969
8,ACCACGGG,-0.0993
9,CCGCCTGC,0.00718
10,CATGTTCC,-0.138
11,GTAAGGTA,0.00781
12,GATTCCGA,0.276
13,AGGGCGAC,-0.0248
14,AAATCATC,0.403
15,TGTCAACA,-0.18
16,ACGCCACT,-0.186
17,CGTCACAC,-0.155
18,AAGTCTTA,0.213
19,GACTGGGC,0.0848
20,CCCCACCC,-0.0582
21,AGTTAGCG,-0.0192
22,AGCCATGG,0.268
23,ATTTTTCG,0.00581
24,CTAATCAA,0.264

row,Sequence,PBM E-score
1,CGACTCAG,0.45
2,ACCCTGCC,-0.154
3,AGTCGATA,0.179
4,GGCTCACA,0.13
5,ATGAGTTC,0.327
6,CTCAGTCC,0.255
7,CCGACTCG,0.296
8,CCCAAGCC,-0.171
9,CGTCAGTA,0.0514
10,ATCGAGTC,0.389
11,AGAGACAG,-0.0696
12,CAAAACTC,-0.0536
13,ATCGCTGA,0.0828
14,CGTGACTC,0.481
15,ATTGATTA,0.286
16,TCTCGAAA,0.0754
17,AATCGTAT,0.118
18,CTGATTTC,0.222
